According to PubChem BioAssay (NCATS):
Where “and” joins values, the source holds several entries; their conditions need not be identical. Equal entries are not always repeated. Inconclusive results are not listed. Calls of active or inactive are those of the source. Calls come from the whole dose curve; as a rule, active = well fitted curve in the direction sought with a large enough effect; inconclusive = small, poorly fitted or top-dose-only effect, or another doubt; inactive = no such curve, though single readings can be large; an effect the other way counts as inactive or inconclusive. Numbered stars: 1 amine (or outer) side, 2 acyl side, 3 side chain; on linkers, the order of the positions; unused ones are H or OH. Bridge positions count the residues as written; N and C are the ends. Square brackets hold non-standard residues; d marks the D form. Peptide text beside a SMILES is read from it. * marks the point of attachment. pTerphenylCO(4''-OnC5H11) = CCCCCOc1ccc(-c2ccc(-c3ccc(C(=O)*)cc3)cc2)cc1; Orn(4R-OH,5R-OH) = O=C([C@H](C[C@@H](O)[C@@H](O)N[*:3])N[*:1])[*:2]; hTyr(3S-OH,4S-OH) = N[C@H](C(=O)O)[C@H](O)[C@@H](O)c1ccc(O)cc1; Pro(3S-OH,4S-Me) = C[C@H]1CN[C@H](C(=O)O)[C@H]1O; Hyp = O=C(O)[C@@H]1C[C@@H](O)CN1

How the values were obtained:
[1] = biological target: Cellular tumor antigen p53 (Homo sapiens) (UniProt P04637); assay: Primary qHTS for small molecule compounds that upregulate eGFP-tagged delta133p53alpha (in N-terminal) cells. (AID 2060322); conditions: NCI-H358 eGFP-delta133p53alpha fluorescence, 24 h; activation: stronger effect = higher value; note: nearly all actives have a fitted effect of over 75% in size; note: potency is the fitted concentration of half-maximal effect;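 for activation: series mostly up to about 56 µM; 0% = DMSO vehicle and 100% = reference activator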
Summary of the method: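 NCI-H358 cells pre-induced 24 h with 10 ng/ml doxycycline to express N-terminal eGFP-delta133p53alpha, then dosed 24 h at 37C without doxycycline; fixed, Hoechst-stained, GFP intensity by laser scanning cytometry, normalized to DMSO (0%) and 57.5 uM 5-azacytidine (100%).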

[2] = biological target: Aldehyde dehydrogenase, mitochondrial (Homo sapiens) (UniProt P05091); assay: qHTS for Inhibitors of the Aldehyde Dehydrogenase Family (ALDH2) Primary screen (AID 2061308);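 note: plate controls were vehicle for no effect and reference inhibitor for full effect; nearly all actives have a fitted effect of over 55% in size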
[3] = biological target: Retinaldehyde dehydrogenase 3 (Homo sapiens) (UniProt P47895); assay: qHTS for Inhibitors of the Aldehyde Dehydrogenase Family (ALDH1A3) Validation screen (AID 2061312); note: nearly all actives have a fitted effect of over 45% in size; note: potency is the fitted concentration of half-maximal effect
[4] = biological target: Retinaldehyde dehydrogenase 3 (Homo sapiens) (UniProt P47895); assay: qHTS for Inhibitors of the Aldehyde Dehydrogenase Family (ALDH1A3) Primary screen (AID 2061315);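 note: plate controls were DMSO vehicle for no effect and reference inhibitor for full effect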

Chain of Cellular tumor antigen p53 (Homo sapiens) (P04637 whole entry, looked up): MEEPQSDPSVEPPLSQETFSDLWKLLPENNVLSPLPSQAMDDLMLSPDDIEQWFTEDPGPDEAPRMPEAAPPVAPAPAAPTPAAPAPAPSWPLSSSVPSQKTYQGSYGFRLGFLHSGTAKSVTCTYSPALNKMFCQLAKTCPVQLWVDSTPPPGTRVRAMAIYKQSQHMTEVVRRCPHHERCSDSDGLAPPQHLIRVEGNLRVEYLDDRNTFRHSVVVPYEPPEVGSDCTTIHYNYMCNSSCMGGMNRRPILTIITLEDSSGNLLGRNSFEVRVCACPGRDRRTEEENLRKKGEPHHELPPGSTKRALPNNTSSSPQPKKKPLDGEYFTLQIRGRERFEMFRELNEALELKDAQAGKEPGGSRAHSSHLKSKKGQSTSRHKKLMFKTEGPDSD

COc1cc(CCc2cc(NC(=O)c3ccc(N4CC(C)NC(C)C4)cc3)n[nH]2)cc(OC)c1 (stereo not given)
inactive: activation [1] 3.34% | Potency [2] | Potency [3] | Potency [4]

O=C(O)CC1CCC(c2ccc(-c3ccc4nc(C(=O)NCc5ccc(OC(F)(F)F)cc5)cn4c3)cc2)CC1 (stereo not given)
inactive: activation [1] 9.07% | Potency [2] | Potency [3] | Potency [4]

CC(C)N(CCCCOCC(=O)NS(C)(=O)=O)c1cnc(-c2ccccc2)c(-c2ccccc2)n1
inactive: activation [1] -4.77% | Potency [2] | Potency [3] | Potency [4]

CCCCOc1ccc(-c2cncc(C(=O)NCc3cccnc3N3CCOCC3)c2)cc1Cl
inactive: activation [1] 7.64% | Potency [2] | Potency [3] | Potency [4]

Cc1cc(C)c(S(=O)(=O)N(Cc2ccc(-c3cccc(S(C)(=O)=O)c3)cc2)Cc2ccc(C(F)(F)F)o2)c(C)c1
inactive: activation [1] -0.955% | Potency [2] | Potency [3] | Potency [4]

C=CCCN1CCC2(CC1)CN(C(=O)c1c(F)cccc1F)c1ccc(Cl)cc12
inactive: activation [1] 8.11% | Potency [2] | Potency [3] | Potency [4]

COc1ccc(NC(=O)c2ccc(C(=N)N(C)C)cc2)c(C(=O)Nc2ccc(Cl)cn2)c1
inactive: activation [1] -8.59% | Potency [2] | Potency [3] | Potency [4]

CCOc1c2c(c(OCC)c3ccccc13)C(=O)N(c1ccc(CC(=O)NS(=O)(=O)c3ccccc3)cc1)C2
inactive: activation [1] -25.3% | Potency [2] | Potency [3] | Potency [4]

O=C(N[C@H](Cc1ccccc1)C(=O)O)c1sc2cc(F)ccc2c1Cl
inactive: activation [1] -9.55% | Potency [2] | Potency [3] | Potency [4]

CS(=O)(=O)c1ccc([C@@H](O)[C@@H](CF)NC(=O)C(Cl)Cl)cc1
inactive: activation [1] -2.82% and -2.86% | Potency [2] | Potency [3] | Potency [4]

CN1CCN(Cc2ccc(NC(=O)Cc3ccc(Oc4cc(NC(=O)C5CC5)ncn4)cc3)cc2C(F)(F)F)CC1
inactive: Potency [2] | Potency [3] | Potency [4]
active: Potency [1] 6.75 µM

CCCC(Nc1nc(-c2ccc(NC(=O)NCC)c(OC)c2)ncc1C)c1cccnc1 (stereo not given)
inactive: activation [1] -2.86% | Potency [2] | Potency [3] | Potency [4]

CN1CCOC(c2ccccc2)c2ccccc2C1 (stereo not given)
inactive: activation [1] 0.837% and 6.21% | Potency [2] | Potency [3] | Potency [4]

Cc1ccc(NC(=O)C(C)C)cc1C1CCN(Cc2ccc(Oc3ccc(F)c(F)c3)cc2)CC1
inactive: activation [1] 16.7% | Potency [2] | Potency [3] | Potency [4]

Cc1oc2ccccc2c1CNC(=O)NCc1cccs1
inactive: activation [1] -8.59% | Potency [2] | Potency [3] | Potency [4]

COc1cc(Br)c(S(=O)(=O)Nc2ccc(Cl)c(O[C@@H]3CCN(C)C3)c2)cc1OC
inactive: activation [1] 21.5% | Potency [2] | Potency [3] | Potency [4]

CCCCCOc1ccc(-c2ccc(-c3ccc(C(=O)N[C@H]4C[C@@H](O)[C@@H](O)NC(=O)[C@@H]5[C@@H](O)[C@@H](C)CN5C(=O)[C@H]([C@@H](C)O)NC(=O)[C@H]([C@H](O)[C@@H](O)c5ccc(O)cc5)NC(=O)[C@@H]5C[C@@H](O)CN5C(=O)[C@H]([C@@H](C)O)NC4=O)cc3)cc2)cc1 ({pTerphenylCO(4''-OnC5H11)}-[Orn(4R-OH,5R-OH)]T[Hyp][hTyr(3S-OH,4S-OH)]T[Pro(3S-OH,4S-Me)]; lactam 1-C)
inactive: activation [1] 22.9% | Potency [2] | Potency [3] | Potency [4]

CCOc1nc2c(N)ncnc2n1CC
inactive: activation [1] -10% | Potency [2] | Potency [3] | Potency [4]

CCOC(=O)CCC(=O)O[C@H]1[C@H](O[C@@H]2[C@@H](C)[C@H](O[C@H]3C[C@@](C)(OC)[C@@H](O)[C@H](C)O3)[C@@H](C)C(=O)O[C@H](CC)[C@@](C)(O)[C@H](O)[C@@H](C)C(=O)[C@H](C)CC2(C)O)O[C@H](C)C[C@@H]1N(C)C (stereo not given in full)
inactive: activation [1] 9.55% | Potency [2] | Potency [3] | Potency [4]

CN(C)CCOc1cc(NS(=O)(=O)c2c(Cl)cc(C(F)(F)F)cc2Cl)ccc1Cl
inactive: activation [1] 0.477% | Potency [2] | Potency [3] | Potency [4]

CC(C)c1ccc(-c2cc(=O)c3ccccc3o2)cc1
inactive: activation [1] -14.8% | Potency [2] | Potency [3] | Potency [4]

Cc1cc(C)nc(NS(=O)(=O)c2ccc(NC(=S)NC(=O)COc3ccc(Br)cc3Cl)cc2)n1
inactive: activation [1] -6.21% | Potency [2] | Potency [3] | Potency [4]

COc1ccccc1N1CCN(c2ncnc3n[nH]c(Br)c23)CC1
inactive: activation [1] 20.5% | Potency [2] | Potency [3] | Potency [4]

Cc1nc(Nc2ccc(F)cc2)nc(N2CCc3ccccc3C2C)c1C (stereo not given)
inactive: activation [1] 11.9% | Potency [2] | Potency [3] | Potency [4]

CCOc1nc2cccc(C(=O)O)c2n1Cc1ccc(-c2ccccc2-c2noc(=O)[nH]2)cc1
inactive: activation [1] 0.955% | Potency [2] | Potency [3] | Potency [4]

CNC(=O)[C@@H](c1ccccc1)N1CCc2cc(OC)c(OC)cc2[C@@H]1CCc1ccc(C(F)(F)F)cc1
inactive: activation [1] -3.34% | Potency [2] | Potency [3] | Potency [4]

Cc1nc(C)c(-c2ccc(C3CCC(CC(=O)O)CC3)cc2)nc1C(N)=O (stereo not given)
inactive: activation [1] -13.4% | Potency [2] | Potency [3] | Potency [4]

Fc1ccc2c(CCNCc3cccc(OCC(F)(F)C(F)F)c3)c[nH]c2c1
inactive: activation [1] 3.34% | Potency [2] | Potency [3] | Potency [4]

CS(=O)(=O)Nc1ccc2oc3c(OC(F)F)ccc(C(=O)Nc4c(Cl)cncc4Cl)c3c2c1
inactive: activation [1] 22% | Potency [2] | Potency [3] | Potency [4]

CC(C)(CO)c1cc2cc(NC(=O)C3(c4ccc5c(c4)OC(F)(F)O5)CC3)c(F)cc2n1CC(O)CO (stereo not given)
inactive: activation [1] 17.7% | Potency [2] | Potency [3] | Potency [4]

CCCCOc1cc(C(=O)OCCN(CC)CC)ccc1N
inactive: activation [1] -2.82% and 0% | Potency [2] | Potency [3] | Potency [4]

CNC(C)C(=O)NC(C(=O)N1CCCC1C(=O)Nc1snnc1-c1ccccc1)C1CCCCC1 (stereo not given)
inactive: activation [1] 11% | Potency [2] | Potency [3] | Potency [4]

CC(C)c1ccccc1OC(=O)NCCc1ccc2ccccc2c1
inactive: activation [1] 2.39% | Potency [2] | Potency [3] | Potency [4]

CCOC(=O)COc1ccc2c(c1)C[C@@H](NC[C@H](O)c1cccc(Cl)c1)CC2
inactive: activation [1] 11.9% | Potency [2] | Potency [3] | Potency [4]

O=C(O)[C@@H]1C[C@H]2C[C@@H](CCc3nn[nH]n3)CC[C@H]2CN1
active: Potency [3] 10 µM
inactive: activation [1] 4.77% | Potency [2] | Potency [4]

Cc1nc2ccccc2c(-c2ccc3c4c(ccnc24)CCO3)c1[C@H](OC(C)(C)C)C(=O)O
inactive: activation [1] 0.955% | Potency [2] | Potency [3] | Potency [4]

O=C(O)C[C@@H](NC(=O)c1cc(-c2ccc(-c3ccncc3)cc2)cs1)c1ccccc1
inactive: activation [1] -1.43% | Potency [2] | Potency [3] | Potency [4]

Cc1c(OCc2cccc(-c3ccc(C(=O)O)cc3)c2)cc2c(c1C)C(=O)C(C1CCCC1)C2 (stereo not given)
inactive: activation [1] -8.59% | Potency [2] | Potency [3] | Potency [4]

Nc1nc(CC(=O)Nc2ccc(CCNCC(O)c3ccccc3)cc2)cs1 (stereo not given)
inactive: activation [1] -11% | Potency [2] | Potency [3] | Potency [4]

CC(C)NCC(C(=O)N1CCN(c2ncnc3c2C(C)CC3O)CC1)c1ccc(Cl)cc1 (stereo not given)
inactive: activation [1] 0.955% | Potency [2] | Potency [3] | Potency [4]

O=C1NC(=O)C(c2cn3c4c(cccc24)CCC3)C1c1c[nH]c2ccccc12 (stereo not given)
inactive: activation [1] 18.6% | Potency [2] | Potency [3] | Potency [4]

CC(C)(O)c1ccn2c(-c3ccc(F)c(-c4ccc(F)cc4C#N)c3)cnc2c1F
inactive: activation [1] -22.4% | Potency [2] | Potency [3] | Potency [4]

COc1cc(Br)c(S(=O)(=O)Nc2ccc(C(F)(F)F)c(O[C@@H]3CCN(C)C3)c2)cc1OC
inactive: activation [1] 12.4% | Potency [2] | Potency [3] | Potency [4]

CCCN1CCC[C@@H](c2cccc(S(C)(=O)=O)c2)C1
inactive: activation [1] -7.64% | Potency [2] | Potency [3] | Potency [4]

O=C(O)c1ccccc1NC(=O)N1CCC(c2ccccc2C(F)(F)F)CC1
inactive: activation [1] -3.34% | Potency [2] | Potency [3] | Potency [4]

CC(C)c1c(NC(=O)Nc2ccc(Cl)cc2)c(=O)n(-c2ccccc2)n1C
inactive: activation [1] 9.07% | Potency [2] | Potency [3] | Potency [4]

COC(=O)c1ccc2c(c1)nc(NC(=O)c1ccccc1)n2CCCc1ccccc1
inactive: activation [1] -10% | Potency [2] | Potency [3] | Potency [4]

CC(C)(C)c1cc(Br)cc([C@H](CC(=O)O)NC(=O)CNC(=O)c2cc(O)cc(NC3=NCC(O)CN3)c2)c1 (stereo not given in full)
inactive: activation [1] -5.25% | Potency [2] | Potency [3] | Potency [4]

Cc1cc(CN)cc(C)c1NC(=O)c1ccc(-c2cc(Cl)ccc2Cl)o1
inactive: activation [1] 6.68% | Potency [2] | Potency [3] | Potency [4]

COc1cccc(C(=O)NCCNc2nc3cc(C)cc(C)c3cc2C#N)c1
inactive: activation [1] -1.91% | Potency [2] | Potency [3] | Potency [4]

CC(=O)NCC(=O)N1C2CCC1c1cc(Nc3ncc(C(F)(F)F)c(NC4CCC4)n3)ccc12 (stereo not given)
active: Potency [1] 3.79 µM
inactive: Potency [2] | Potency [3] | Potency [4]

O=C(CCCCC1CCCCC1)N1CCC(c2cnc[nH]2)CC1
inactive: activation [1] -1.91% | Potency [2] | Potency [3] | Potency [4]

Cc1ccc(C(=O)C(C)CN2CCCCC2)cc1 (stereo not given)
inactive: activation [1] -2.39% | Potency [2] | Potency [3] | Potency [4]

COc1ccccc1Oc1c(NS(=O)(=O)c2ccc(C)cn2)nc(-c2ccncc2)nc1OC
inactive: activation [1] 20% | Potency [2] | Potency [3] | Potency [4]

CCOc1cc(CC(=O)NC(CC(C)C)c2ccccc2N2CCCCC2)ccc1C(=O)O (stereo not given)
inactive: activation [1] -4.3% | Potency [2] | Potency [3] | Potency [4]
